{"source": "PubChem BioAssay AID686970", "about": "(National Center for Advancing Translational Sciences (NCATS), 2013)", "note": "Hit rate of the full screen: of about 360,000 compounds, about 6,000 (1.7%) were called active. Another 8% or so got no clear call; they are omitted. The sample as a whole holds a higher share of actives than the screen did. Unmarked numbers belong to inactive results. Calls follow the shape of the dose curve; as a rule, active = well fitted cell-killing curve with a large enough effect; inconclusive = small, poorly fitted or top-dose-only effect, or effect the other way; inactive = flat fitted curve, though single readings scatter. Potency is read from the fitted curve at half-maximal effect.", "data": [{"test": "qHTS for induction of synthetic lethality in tumor cells producing 2HG: qHTS for the HT-1080-NT fibrosarcoma cell line;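 also: NT is the 2HG producing partner of a matched IDH1 knockdown line; nearly all actives have a fitted effect of over 55% in size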;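 as to activity, negative = less viability: 0% = DMSO-treated cells and -100% = media-only wells without cells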", "settings": "HT-1080-NT fibrosarcoma viability, CellTiter-Glo ATP luminescence, 48 h; series mostly up to 46.1 µM; activity, negative = less viability: at the top concentration", "summary_of_the_method": "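Toxicity toward the 2HG-producing NT line was scored as %Activity, normalised to DMSO and no-cell wells, from CellTiter-Glo luminescence after 48 hours' treatment.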", "units": {"activity, negative = less viability": "%"}, "values": [{"smiles": "C=CCC[C@@H](CCCCC)OC(=O)/C=C/[C@@H](O)[C@H](O)C[C@H](O)CC=C", "activity, negative = less viability": -18.2}, {"smiles": "COC(=O)c1ccc(NCc2cc(O)ccc2O)cc1", "Potency": "16.4 µM (active)"}, {"smiles": "CCOC(=O)C1=CC[C@@H](c2ccccc2)N(S(=O)(=O)c2ccc(C)cc2)[C@H]1c1cccc(OC)c1", "activity, negative = less viability": 5.72}, {"smiles": "Cc1ccccc1CN1C(=O)CSCC1(C)C(=O)Nc1c(C)cccc1C", "note": "(stereo not drawn)", "activity, negative = less viability": 9.72}, {"smiles": "CC1(C)NC(=O)N(CC(=O)Nc2ccc(-c3ccccc3)cc2)C1=O", "activity, negative = less viability": 13.6}, {"smiles": "Cc1cc(NC(=O)CCC(=O)N(c2ccccc2)C(C(=O)NC2CCCC2)c2ccncc2)no1", "note": "(stereo not drawn)", "activity, negative = less viability": 17}, {"smiles": "COc1cc(F)ccc1-c1cc(C(=O)NCC2CCCCC2)[nH]n1", "activity, negative = less viability": 28.9}, {"smiles": "Cc1ccc(S(=O)(=O)N2C[C@H]3n4c(=O)ccc(=O)n4C[C@H](OC(=O)NC4CCCC4)[C@@]3(O)C2)cc1", "activity, negative = less viability": -27.2}, {"smiles": "CSc1ccc(CN2CCC2(C)C(=O)NCc2ccccc2Br)cc1", "note": "(stereo not drawn)", "activity, negative = less viability": -24.6}, {"smiles": "CCCCc1c(-c2ccc(Br)cc2)ncn1CCc1ccccc1OC", "Potency": "9.2 µM (active)"}, {"smiles": "CCCNC(=O)C1(C)CCN(C(=O)c2ccc(F)cc2Cl)C1", "note": "(stereo not drawn)", "activity, negative = less viability": 19.7}, {"smiles": "COc1ccc(-c2ccc(C(=O)NCCN3CCOCC3)c3occc23)c(C)c1", "Potency": "16.4 µM (active)"}, {"smiles": "Cc1ccccc1S(=O)(=O)NC(=O)C1(C)CCN1C(=O)C1(c2ccc(Cl)cc2)CC1", "note": "(stereo not drawn)", "activity, negative = less viability": 0.791}, {"smiles": "O=C(Nc1ccc(F)cc1)C1CCN(C(=O)c2ccc([N+](=O)[O-])cc2)CC1", "activity, negative = less viability": -4.07}, {"smiles": "O=C(NCCOc1ccccc1)N1[C@H]2CC[C@@H]1C=C(c1ccc(F)cc1OCc1ccccc1)C2", "activity, negative = less viability": -28.7}, {"smiles": "CCCCN1CC(C)(C)[C@H](CC(=O)Nc2ccc(Br)cc2)C1=O", "activity, negative = less viability": 15.3}, {"smiles": "CN(C)C(CNC(=O)Cc1ccc([N+](=O)[O-])cc1)c1ccccc1", "note": "(stereo not drawn)", "activity, negative = less viability": -3.4}, {"smiles": "CCCN1CCn2c3c(c4cc(Br)ccc42)CCCC31", "note": "(stereo not drawn)", "activity, negative = less viability": 2.41}, {"smiles": "O=C(Nc1ccccc1)c1ccccc1Br", "activity, negative = less viability": -0.814}, {"smiles": "CCC(c1nnnn1-c1ccc2c(c1)OCCO2)N1CCN(c2ccc(C(F)(F)F)cn2)CC1", "note": "(stereo not drawn)", "activity, negative = less viability": -27.4}, {"smiles": "O=C(CSc1ccc(Cl)cc1)NC1CC1", "activity, negative = less viability": -0.483}, {"smiles": "Cc1ccc(Cc2c(-c3ccccc3)nc3ccc(Cl)cn23)cc1", "activity, negative = less viability": -0.274}, {"smiles": "CC(=O)Nc1cc(-c2ccc(N3CCN(C)CC3)cc2)cn2c(-c3cccc(C(=O)N(C)C)c3)cnc12", "activity, negative = less viability": 22.9}, {"smiles": "CC(NC(=O)c1ccc(N2CCNCC2)c([N+](=O)[O-])c1)C12CC3CC(CC(C3)C1)C2", "note": "(stereo not drawn)", "Potency": "16.4 µM (active)"}, {"smiles": "COC(=O)[C@]12CCCCC=C1N(Cc1cccc3ccccc13)C(=O)[C@H](CC(=O)N1CCOCC1)C2", "activity, negative = less viability": -14.1}, {"smiles": "CCOc1ccc2[nH]c(=O)c(CN(Cc3nnnn3CCc3ccccc3)CC3CCCO3)cc2c1", "note": "(stereo not drawn)", "activity, negative = less viability": -0.584}, {"smiles": "COc1cc(C(=O)N(C)Cc2cccc(OC)c2OC)ccc1OCC(=O)Nc1cccc(C(F)(F)F)c1", "Potency": "8.2 µM (active)"}, {"smiles": "COC(=O)Cc1ccc(OC2(C)CCN(Cc3ccc4c(c3)OCCO4)C2)cc1", "note": "(stereo not drawn)", "activity, negative = less viability": -12}, {"smiles": "CC(C)(O)C(=O)NN(C(=O)c1ccccc1)c1cccc(Br)c1", "activity, negative = less viability": 9.85}, {"smiles": "CC1(Cc2ccccc2C#N)C(=O)Nc2ccc(-c3ccc4[nH]ccc4c3)cc21", "note": "(stereo not drawn)", "Potency": "7.31 µM (active)"}, {"smiles": "Cc1cc(C)c(NC(=O)C[N+](C)(C)CC(O)COc2cccc3ccccc23)c(C)c1", "note": "(stereo not drawn)", "Potency": "18.4 µM (active)"}, {"smiles": "CCCCC(=O)N(C)c1c(CC)nc2c(OCc3ccc(S(C)(=O)=O)cc3)cccn12", "activity, negative = less viability": -15}, {"smiles": "O=C(N/N=C/c1ccc(Cl)cc1)c1nc2ccc([N+](=O)[O-])cc2c(=O)[nH]1", "activity, negative = less viability": 7.24}, {"smiles": "COc1ccccc1CNC(=O)c1cc(-c2cc(F)ccc2OC)n[nH]1", "activity, negative = less viability": -1.62}, {"smiles": "Cc1cccc2cc3c(N)c(C(=O)N4CCCc5ccccc54)sc3nc12", "Potency": "3.26 µM (active)"}, {"smiles": "COc1ccc(C2CC(c3ccc([N+](=O)[O-])cc3)=NN2C(C)=O)cc1", "note": "(stereo not drawn)", "activity, negative = less viability": -0.435}, {"smiles": "Cc1sc2ccccc2c1CNC[C@H]1O[C@@H](n2ccc(=O)[nH]c2=O)[C@H](O)[C@@H]1O", "activity, negative = less viability": 21.8}, {"smiles": "CC(C)(O)C1=C[N+](=O)CC=C1", "activity, negative = less viability": 0.401}, {"smiles": "C=CC(=O)OCCOCCOCCOCCOC(=O)C=C", "Potency": "20.6 µM (active)"}, {"smiles": "CCC(C)CN1C(=O)CSCC1(C)C(=O)NCc1ccccc1", "note": "(stereo not drawn)", "activity, negative = less viability": -3.54}, {"smiles": "O=C(CNC(=O)N1CC(=O)Nc2ccccc21)Nc1ccc(Br)cc1F", "activity, negative = less viability": 2.75}, {"smiles": "CCOC(=O)N1CCN(S(=O)(=O)c2ccc(OC)cc2)CC1", "activity, negative = less viability": 5.1}, {"smiles": "Clc1ccccc1Nc1nc(NCc2cccs2)nc2ccsc12", "activity, negative = less viability": 6.31}, {"smiles": "Cc1ccc(CCC(=O)Nc2ncc(Cc3cc(Cl)ccc3Cl)s2)o1", "Potency": "1.16 µM (active)"}, {"smiles": "CCOC(=O)N1C(=O)C[C@](Sc2ccc(C)cc2)(C(=O)OC)[C@H]1c1ccccc1", "activity, negative = less viability": 0.0371}, {"smiles": "Cc1cc(C)nc(N(C#N)CC(=O)Nc2ccccc2)n1", "activity, negative = less viability": -1.01}, {"smiles": "COc1ccc2oc(=O)cc(-c3cc4ccccc4o3)c2c1", "activity, negative = less viability": -5.9}, {"smiles": "CCc1ccccc1OCC(=O)Nc1nnc(C2CC2)s1", "activity, negative = less viability": 6.09}, {"smiles": "Cc1nc(C(F)(F)F)ccc1C(=O)N1CCC1(C)C(=O)NS(=O)(=O)c1ccccc1", "note": "(stereo not drawn)", "activity, negative = less viability": 0.451}, {"smiles": "O=C1C(=O)N(CC2COc3ccccc3O2)c2ccccc21", "note": "(stereo not drawn)", "activity, negative = less viability": -5.04}, {"smiles": "COc1ccc(Nc2ccc3ccccc3c2)cc1", "activity, negative = less viability": -25.9}, {"smiles": "O=C(COC(=O)c1cncc(Br)c1)Nc1ccc(S(=O)(=O)N2CCOCC2)cc1", "activity, negative = less viability": -2.37}, {"smiles": "CCOC(=O)N1CCN(S(=O)(=O)c2ccc(C(=O)Nc3ccc(F)cc3F)cc2)CC1", "Potency": "1.78 µM (active)"}, {"smiles": "CCCCN1CC(N2CCN(Cc3cccc(C)c3)CC2)CS1(=O)=O", "note": "(stereo not drawn)", "activity, negative = less viability": 13.1}, {"smiles": "C=CCC[C@H](CCCCC)OC(=O)/C=C/[C@H](O)[C@@H](O)C[C@@H](O)CC=C", "activity, negative = less viability": -23.8}, {"smiles": "C=CCNc1cnn(-c2ccc(C)cc2)c(=O)c1Cl", "activity, negative = less viability": 14.9}, {"smiles": "O=C(C=CC(=O)Nc1ccc(F)cc1F)Nc1ccc(F)cc1F", "activity, negative = less viability": 7.85}, {"smiles": "Cc1onc(-c2c(Cl)cccc2Cl)c1C(=O)NNC(=O)c1c(-c2c(Cl)cccc2Cl)noc1C", "activity, negative = less viability": -6.56}, {"smiles": "CCOC(=O)[C@]12CCCC=C1N(Cc1ccc3c(c1)OCO3)C(=O)[C@H](CC(=O)NCc1cccs1)C2", "activity, negative = less viability": -21}, {"smiles": "COC(=O)Nc1nc2ccc(Sc3ccccc3)cc2[nH]1", "Potency": "1.16 µM (active)"}, {"smiles": "COc1cccc(-n2c(SCC(=O)c3c[nH]c4ccccc34)nc3ccccc3c2=O)c1", "activity, negative = less viability": -16.3}, {"smiles": "O=C(Nc1ccc2c(c1)[C@@H]1C[C@@H](CC(=O)N3CCCCC3)O[C@@H](CO)[C@@H]1O2)NC1CCCCC1", "activity, negative = less viability": -11}, {"smiles": "Cc1ccc(-n2c(SCC(=O)N/N=C/C=C/c3ccccc3[N+](=O)[O-])nc3ccccc3c2=O)cc1", "activity, negative = less viability": 4.46}]}]}
